Measured values reported in the OligoGym collection.

Target: INF2
Test: pooled miR-30 sensor sort-seq; sequence = guide strand
Details: shRNA
Further: reference of the scale not given here.

Sequence | sensor-assay potency score (higher = more potent)
TTCAGCAATGTGCTGATCTTGA | -0.209
TCAGTGGTTAGGACATCGCTGG | -0.678
TTGCATTTTGATTAAACCTTGC | -0.249
TTTTGATTAAACCTTGCTGGGC | -0.764
TTTCAATCTCGTGCTTCTCGGG | -0.468
TGTTGTAGCATCAAGGCCGGGC | -0.171
TAGAGTTGTGCTCACGTGCCAC | -0.638

Target: INO80B
Test: as above
Details: shRNA

Sequence | sensor-assay potency score (higher = more potent)
TTTTCTTGTGCACTCCATGGCC | -0.4
TAACCCTCCTGATAGGTCCCGA | -0.336
TTGTGTTTCTTCTTGTGCTTCT | 0.567
TTACTGTCTTCATCCAGCCAGG | -0.737
TCTGGGATCACAGTGAAGGTAG | 0.138
ATTACTGTCTTCATCCAGCCAG | -0.0733
TTGAGTTTGAGCTGAGGCTTGG | -0.366
TTCTTGTGCACTCCATGGCCAT | -1.62
TTATCCACAACCATAAGGGGAG | -0.805
ATTATCCACAACCATAAGGGGA | -1.17
TTTGAGTTTGAGCTGAGGCTTG | -0.36
TTCCTGATGGTGTTTCTTCTTG | -0.564
